CF NFkB block = blocks PAF-induced NF-kB reporter in cystic fibrosis cells. inhibition, % at 5 µM. actives 0.86% (n = 360,000). AID 588850. KKLEB NF-kB-GFP reporter, GFP fluorescence overnight;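 active = at least 50% inhibition at 5 µM, scaled per plate between neutral and stimulator controls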;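 also: PAF is a Pseudomonas aeruginosa culture filtrate used as stimulus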
Shn3 3UTR inh = inhibitors of Schnurri-3 3'UTR reporter in osteoblasts. actives 0.52% (n = 360,000). Clone20 osteoblast Shn3 3'UTR firefly luciferase, 24 h. AID 588674. inhibition, % at 12.5 µM;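 active = mean inhibition of at least 75% with every replicate also reaching 75%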
Peg3 prom inh-1 = Peg3 promoter activity inhibition. HeLa PEG-Prom luciferase reporter, luminescence, overnight. actives 1.7% (n = 360,000). inhibition, % at 20 µM;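 active = inhibition of at least 50% at 20 µM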
KKLEB cytotox = counter-screen for CF NF-kB inhibitors: cytotoxicity. KKLEB CF airway cells viability, ATPlite luminescence, overnight; hits give low values; cells stimulated with P. aeruginosa culture filtrate. activity change (cytotoxicity), % at 5 µM. actives 0.36% (n = 360,000). AID 602141;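 active = corrected activity change at or below -50% at 5 µM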
HIF-2a inh = HIF-2a inhibition | 786-0 RCC cells HIF-2a reporter, luciferase luminescence, overnight | AID 624352 | inhibition, % at 18.8 µM | actives 0.72% (n = 360,000);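 active = inhibition of the luminescence signal of 40% or more relative to plate controls, in a single-dose primary screen at 18.75 µM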
Peg3 prom inh-2 = Peg3 promoter inhibition confirmation | shares compounds with Peg3 prom inh-1 | HeLa PEG-Prom luciferase reporter, luminescence, overnight | inhibition, % at 20 µM | actives 84% (n = 1,300);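 active = at 20 µM dose, 40% or more inhibition averaged across four replicates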
Of the large screens only hits and unclear results are named; the others gave an inactive call (follow-up assays come after a bar, where shown); ! = a repeat was not active. An excerpt weighted towards active compounds, which were near 2.6% of everything screened.

COc1ccc(/C=C2\SC(=S)N(CCC(=O)N(CCO)Cc3ccccc3)C2=O)cc1OC	Peg3 prom inh-1 78.2 | Peg3 prom inh-2 inactive
Cc1ccc(S(=O)(=O)N(CCO)c2cc3c(s2)CCCC3)cc1	none
COc1ccc2nc(C)cc(SCC(=O)N/N=C/c3c(OC)ccc4ccccc34)c2c1	Peg3 prom inh-1 63 | Peg3 prom inh-2 inactive
C#Cc1cccc(-n2nnc(C(=O)OC)c2-c2ccccc2)c1	none
COc1cccc(/C=C2/SC(=S)N(CCC(=O)N3CCOCC3)C2=O)c1	none
O=c1ccn(CCc2c[nH]c3ccccc23)c2c1CCCC2	none
Cc1ccccc1OCC(=O)Nc1cccc(C(=O)O)c1	Peg3 prom inh-1 84.4, HIF-2a inh 91.6 | Peg3 prom inh-2 84.8
Cc1sc(Cc2nc(O)cs2)nc1-c1ccccc1	none
CCOc1cc(/C=N/Nc2nc(-c3cccc(S(=O)(=O)N4CCCC4)c3)cs2)ccc1O	Peg3 prom inh-1 52 | Peg3 prom inh-2 47
COc1ccc(Cl)cc1C(=O)OCC(=O)Nc1cccnc1Cl	none
COc1ccc(-c2nc(NC(=O)c3n[nH]c(=O)c4ccccc34)sc2C)cc1	Peg3 prom inh-1 60 | Peg3 prom inh-2 48
Cc1cc2oc(C(=O)Nc3cccnc3)c(C)c2cc1C	none
COc1cccc(-c2cnc3c(NC=O)cc(-c4cccc(C(=O)N(C)C)c4)cn23)c1	Peg3 prom inh-1 55 | Peg3 prom inh-2 54
C[C@H](O)CC(=O)O	none
O=C(COc1ccc(Cl)cc1Cl)N/N=C/C1CC=CCC1 (stereo unspecified)	none
CN=c1scc(-c2cccs2)n1/N=C/c1ccccc1O	Shn3 3UTR inh 90, Peg3 prom inh-1 91, KKLEB cytotox -69, HIF-2a inh 90 | Peg3 prom inh-2 95
CN(C)CCCNC(=O)C[C@H]1C[C@H](C(=O)N2CCCCC2)[C@@]2(C)c3[nH]c4ccc(Cl)cc4c3CCN2C1=O	none
CCc1cc2c(-c3ccccc3)cc(=O)oc2cc1OCC(C)=O	none
COc1ccccc1-c1nnc(SCC(=O)NC2CC2)n1C	none
CCN(c1ccccc1)S(=O)(=O)c1ccc(C(=O)N(CCCN(C)C)c2nc3cc4c(cc3s2)OCO4)cc1	Peg3 prom inh-1 52 | Peg3 prom inh-2 81
CCN(CC)c1ccc(C(=C2C=CC(=[N+](CC)CC)C=C2)c2ccccc2)cc1	CF NFkB block 85.0, Shn3 3UTR inh 96.7, Peg3 prom inh-1 95.9, KKLEB cytotox -86.3, HIF-2a inh 83.8 | Peg3 prom inh-2 98.6
O=C(O)CN1C(=O)/C(=C\c2ccccc2OCc2ccc(Cl)cc2Cl)SC1=S	Peg3 prom inh-1 55, HIF-2a inh 66 | Peg3 prom inh-2 65
Cc1cc(C)cc(NC(=S)N2CCC(NC(=O)c3ccc(F)cc3)CC2)c1	none
CCOc1ccc2[nH]c3c(NCCc4ccc(OC)c(OC)c4)ncnc3c2c1	Peg3 prom inh-1 66 | Peg3 prom inh-2 65
O=C(Nc1ccc(Cl)cc1)Nc1cccc(C(=O)O)c1	Peg3 prom inh-1 52.7, HIF-2a inh 65.7 | Peg3 prom inh-2 inactive
COc1ccc(CNCCc2ccccc2)cc1OCC(N)=O	none
CCCCCCCCOC(=O)c1cc([N+](=O)[O-])c(Sc2ncnc3nc[nH]c23)c([N+](=O)[O-])c1	Shn3 3UTR inh 99, Peg3 prom inh-1 83 | Peg3 prom inh-2 73
COc1ccccc1-c1csc(NC(=O)c2cc(-c3cccs3)nc3ccccc23)n1	none
Cc1nc([N+](=O)[O-])c(Sc2nc3ccccc3[nH]2)n1Cc1ccccc1	none
Cc1ccc(-c2cc3c(nn2)-c2ccccc2C3=O)cc1	Peg3 prom inh-1 76.1, KKLEB cytotox -74.6 | Peg3 prom inh-2 66.6
CCN(C(=O)c1ccc2c(c1)OCO2)C12CC3CC(CC(C3)C1)C2	none
COc1cccc(CC(=O)N(CCC2=CCCCC2)c2c(N)n(Cc3ccccc3)c(=O)[nH]c2=O)c1	none
COc1ccc(CCN2C(=O)C=CC2=O)cc1OC	Peg3 prom inh-1 95.9, HIF-2a inh 54.7 | Peg3 prom inh-2 97.6
O=C(NCCCn1ccnc1)/C(=C/c1ccco1)NC(=O)c1ccco1	none
COc1ccc(N2CCN(S(=O)(=O)CC34CCC(CC3=O)C4(C)C)CC2)cc1 (stereo unspecified)	none
O=C(CN1CCN(S(=O)(=O)c2ccc(Br)cc2)CC1)N/N=C/c1cc([N+](=O)[O-])ccc1Cl	none
Cc1ccc(C(=O)N/N=C/c2ccc([N+](=O)[O-])s2)cc1	Shn3 3UTR inh 89.8, Peg3 prom inh-1 82.2, HIF-2a inh 90.8 | Peg3 prom inh-2 79.8
CCC1(c2ccccc2)NC(=O)N(CC(=O)Nc2cc(S(=O)(=O)N3CCCCCC3)ccc2OC)C1=O (stereo unspecified)	Peg3 prom inh-1 54.0 | Peg3 prom inh-2 69.9
Cc1ccc(NCCN(C)C)c2c(=O)c3cc(O)ccc3sc12	Peg3 prom inh-1 105.9 | Peg3 prom inh-2 100.2
CCOc1ccc(NC(=O)Nc2cccc(C(=O)O)c2)cc1	Peg3 prom inh-1 84.6, HIF-2a inh 87.7 | Peg3 prom inh-2 74.8
CS(=O)(=O)c1ccc(-c2sc3ccccc3c2C#CCCO)cc1	Peg3 prom inh-1 54 | Peg3 prom inh-2 60
O=S(=O)(c1ccc(Cl)cc1)N1CCN(Cc2ccc(O)c3ncccc23)CC1	Shn3 3UTR inh 87.7, Peg3 prom inh-1 52.5 | Peg3 prom inh-2 56.2
c1ccc(C[C@H]2CNCCN2CCCCC2CCCCC2)cc1	Peg3 prom inh-1 105 | Peg3 prom inh-2 98
c1ccc(C2CC(c3ccccc3)n3c(nc4ccccc43)N2)cc1 (stereo unspecified)	Peg3 prom inh-1 76 | Peg3 prom inh-2 inactive
O=C(NS(=O)(=O)c1ccccc1)c1cccc(Br)c1	none
O=C1C(c2ccnc3ccccc23)=C(O)c2ccccc21	Peg3 prom inh-1 87.8 | Peg3 prom inh-2 inactive
Cc1cc(C)c2nc(NNC(=O)c3ccc(S(=O)(=O)N4CC(C)CC(C)C4)cc3)sc2c1 (stereo unspecified)	Shn3 3UTR inh 89.7, Peg3 prom inh-1 94.1 | Peg3 prom inh-2 98.8
Cc1ncc(CO)c(/C=N/Nc2ccc(C(F)(F)F)cn2)c1O	Peg3 prom inh-1 62 | Peg3 prom inh-2 67
COc1cc(-c2cc(NC=O)c3ncc(-c4ccc(F)cc4)n3c2)cc(OC)c1OC	none
Cc1ccc(C(=O)c2no[n+]([O-])c2C(=O)c2ccc(C)cc2)cc1	CF NFkB block 100, Peg3 prom inh-1 107, KKLEB cytotox -76 | Peg3 prom inh-2 100
C=CCNc1nc(N)c([N+](=O)[O-])c(Nc2ccccc2OC)n1	none
CCOC(=O)c1c(C)n(-c2ccc(OC)cc2)c2ccc(O)c(CN(C)C)c12	Peg3 prom inh-1 55 | Peg3 prom inh-2 inactive
COc1ccccc1C1c2ccc3ccccc3c2Oc2ncn(CCCO)c(=N)c21 (stereo unspecified)	Peg3 prom inh-1 102 | Peg3 prom inh-2 97

From PubChem
